Measurements: PubChem BioAssay AID652154 (Broad Institute, 2013)
About 4,200 (1.2%) of roughly 360,000 compounds were called active.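 Rule for the calls: active = mean replicate inhibition at least 60% with every replicate also reaching 60%; inconclusive = only one of the two criteria is met; inactive = mean below 60% and not all replicates reaching 60%.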 For the sample, actives were picked, then their nearest neighbours and some compounds at random.

Assay: inhibitors of PAX8-driven TPO luciferase reporter, primary screen, RMG-I cells, single concentration (AID 652154);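 note: luciferase light reporting Pax8 driven TPO promoter activity; plate controls were median of neutral control wells for no effect and mitoxantrone controls for full effect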
Conditions: SteadyGlo, 24 h, at 12.6 µM, active compounds read high

SMILES | inhibition
COc1ccc(C(=O)NNC(=O)c2cc(C)[nH]n2)cc1 | -12.8% (inactive)
Cc1cccc(NC(=O)c2nc(S(=O)(=O)Cc3ccccc3)ncc2Cl)c1 | 64.5% (active)
Cc1cc(C(=O)Nc2cccc3c2O[C@@H](CN(C)C(=O)Nc2ccc(F)cc2)[C@H](C)CN([C@@H](C)CO)C3=O)n(C)n1 | 7.05% (inactive)
C[C@@H]1CCCCO[C@@H](CN(C)Cc2ccc(C(=O)O)cc2)[C@H](C)CN([C@@H](C)CO)C(=O)c2cc(NC(=O)Nc3ccc(C(F)(F)F)cc3)ccc2O1 | -16.9% (inactive)
O=C(NC1CCCCC1)N[C@H]1CC[C@H](CCNS(=O)(=O)c2ccc(F)cc2)O[C@H]1CO | 1.61% (inactive)
CCS(=O)(=O)Nc1ccc2c(c1)C(=O)N(C)[C@@H]1CC[C@@H](CC(=O)NC)O[C@H]1CO2 | -18% (inactive)
CCCCCCCCN1C(=O)[C@@H](CC(=O)NCc2ccccc2)C[C@@]2(C(=O)OC)C1=C[C@H](C(C)(C)C)O[C@@H]2C | 19.6% (inactive)
CN1c2ccc(-c3cccc(F)c3)cc2[C@@H]2[C@@H](CCN2C(=O)Nc2ccccc2F)[C@@H]1CO | 39.3% (inactive)
COc1ccc(S(=O)(=O)Nc2ccc3c(c2)C(=O)N([C@@H](C)CO)C[C@H](C)[C@@H](CN(C)S(=O)(=O)c2ccc(F)cc2)OCCCC[C@H](C)O3)cc1 | 68.7% (active)
COCC(=O)Nc1ccc2c(c1)C(=O)N(C)C[C@@H](OC)[C@@H](C)CN(C(=O)c1ccccc1)[C@@H](C)CO2 | -10.2% (inactive)
O=C(C1CCOCC1)N1C[C@H]2[C@@H](c3ccccc31)[C@@H](CO)N2Cc1ccccc1F | -11.6% (inactive)
C[C@@H]1CN([C@H](C)CO)C(=O)Cc2cc(NC(=O)CCN3CCOCC3)ccc2O[C@H]1CN(C)Cc1ccncc1 | -2.37% (inactive)
CCCNC(=O)Nc1ccc2c(c1)C(=O)N(C)[C@H]1CC[C@H](CC(=O)NC3CCC3)O[C@H]1CO2 | -6.66% (inactive)
C=CCC[C@H](Cc1ccc(F)cc1)C(=O)OC[C@@H](Cc1c[nH]c2ccccc12)NC(=O)[C@H](CC=C)CC(=O)N[C@H](CO)Cc1ccccc1 | 75.3% (active)
C[C@@H]1CN([C@H](C)CO)C(=O)c2cc(NS(=O)(=O)c3ccccc3)ccc2O[C@@H](C)CCCCO[C@H]1CN(C)S(=O)(=O)c1ccc(Cl)cc1 | 73.3% (active)
COc1ccc2c3c(n(C)c2c1)[C@@H](CO)N(Cc1ccncc1)CC31CN(C(=O)C2CCCCC2)C1 | -15.5% (inactive)
CC(=O)Nc1ccc2c(c1)C(=O)N(C)[C@@H]1CC[C@@H](CC(=O)NCC3CCCCC3)O[C@@H]1CO2 | -4.32% (inactive)
CCCC#Cc1ccc([C@H]2[C@@H](CO)N3CCCCN(S(=O)(=O)Cc4ccccc4)C[C@H]23)cc1 | 86.5% (active)
CN(C)CC#Cc1ccc([C@@H]2[C@H](CO)N3CCCCN(C(=O)Nc4ccc(F)cc4)C[C@@H]23)cc1 | 92.8% (active)
CC(C)C#Cc1ccc2c(c1)O[C@@H](CN(C)C(=O)Nc1ccccc1)[C@H](C)CN([C@H](C)CO)S2(=O)=O | 15.8% (inactive)
OC[C@@H]1CN(Cc2cccs2)C[C@H](n2cnc3c(NC4CCCC4)ncnc32)O1 | -6.69% (inactive)
O=C(COc1ccc(-n2cnnn2)cc1)Nc1ccccc1Cl | -3.21% (inactive)
COc1cccc(CNC(=O)c2nnn(CC(=O)Nc3cc(C)ccc3C)c2N)c1 | 5.68% (inactive)
C[C@H]1CN([C@@H](C)CO)C(=O)c2cccc(NC(=O)c3ccncc3)c2O[C@H]1CN(C)C | -1.05% (inactive)
C[C@@H]1CN([C@H](C)CO)C(=O)c2cc(NC(=O)C3CCCCC3)ccc2O[C@H]1CN(C)C(=O)Nc1ccccc1 | 9.45% (inactive)
Cc1nc2c(c(C)nn2-c2ccccc2)c(C)c1C | 12.6% (inactive)
C[C@H](CO)N1C[C@H](C)[C@@H](CN(C)CC2CCCCC2)Oc2ccc(NC(=O)Cn3cnnn3)cc2CC1=O | -19.1% (inactive)
O=C(CCc1ccc(O)cc1)NN=Cc1cc(Br)ccc1O | 5.02% (inactive)

SMILES | inhibition
COc1cc2c(cc1OC)CN(C(=O)c1ccc(S(=O)(=O)N3CCCCCC3)cc1)CC2 | 11.3% (inactive)
COCC(=O)Nc1ccc2c(c1)C(=O)N(C)C[C@@H](OC)[C@H](C)CN(C(=O)c1cccnc1)[C@H](C)CO2 | -16.5% (inactive)
Cc1ccc(C(=O)C(=S)N2CCOCC2)cc1 | 67.2% (active)
C[C@@H]1CCCCO[C@@H](CN(C)S(=O)(=O)c2cccs2)[C@@H](C)CN([C@@H](C)CO)C(=O)c2cc(NS(=O)(=O)c3ccc(F)cc3)ccc2O1 | 32% (inactive)
CCCN1[C@H](C(=O)N2CCCCC2)[C@@H](CO)[C@@H]2Cn3c(ccc(-c4ccccc4F)c3=O)[C@@H]21 | -10.5% (inactive)
C[C@@H]1CN([C@@H](C)CO)C(=O)c2cc(NS(=O)(=O)c3cccs3)ccc2O[C@@H](C)CCCCO[C@@H]1CN(C)C(=O)NC1CCCCC1 | 1.62% (inactive)
COc1ccc(NC(=O)N(C)C[C@@H]2Oc3ccc(NC(=O)CCCN(C)C)cc3CC(=O)N([C@H](C)CO)C[C@H]2C)cc1 | 2.7% (inactive)
COc1ccc(CN(C)C[C@@H]2OCCCC[C@H](C)Oc3ccc(NS(=O)(=O)c4ccc(F)cc4)cc3C(=O)N([C@H](C)CO)C[C@H]2C)cc1 | -1.69% (inactive)
C[C@@H]1CN([C@H](C)CO)S(=O)(=O)c2ccc(C#CC3(O)CCCC3)cc2O[C@@H]1CN(C)C(=O)c1cccnc1 | -6.88% (inactive)
C[C@@H]1CN([C@H](C)CO)C(=O)c2cc(NS(=O)(=O)c3cccs3)ccc2O[C@@H](C)CCCCO[C@H]1CN(C)Cc1ccc(C(F)(F)F)cc1 | 96.8% (active)
CCC(=O)Nc1ccc2c(c1)OC[C@@H](C)N(Cc1ccccc1OC)C[C@H](C)[C@H](OC)CN(C)C2=O | -6.79% (inactive)
O=C(C[C@@H]1C[C@@H]2c3cc(NC(=O)NC4CCCC4)ccc3O[C@@H]2[C@H](CO)O1)NCC(F)(F)F | -19.4% (inactive)
CC(C)(COC(=O)Nc1ccccc1)COC(=O)Nc1ccccc1 | -10.7% (inactive)
OC[C@@H]1CN(Cc2ccc(-c3ccccc3)cc2)C[C@H](n2cnc3c(NC4CCCC4)ncnc32)O1 | 64.7% (active)
C[C@@H]1CCCCO[C@H](CN(C)S(=O)(=O)c2cn(C)cn2)[C@@H](C)CN([C@@H](C)CO)C(=O)c2cc(NC(=O)c3ccncc3)ccc2O1 | -1.88% (inactive)
O=S(=O)(c1ccc(F)cc1)N1CCCCN2[C@H](C1)[C@H](c1ccc(C3=CCCCC3)cc1)[C@@H]2CO | 16.3% (inactive)
COc1ccccc1CCn1cnc(-c2ccccc2)c1C(C)C | 14.5% (inactive)
COCCSc1nnc(NC(=O)CCS(=O)(=O)Cc2ccccc2)s1 | 65.7% (active)
C[C@@H]1CCCCO[C@@H](CN(C)Cc2ccc(C(F)(F)F)cc2)[C@@H](C)CN([C@H](C)CO)C(=O)c2cc(NC(=O)Nc3ccccc3)ccc2O1 | -1.66% (inactive)
CC1Cc2ccccc2N1C(=O)CSc1nnc(-c2ccc(S(=O)(=O)N3CCCC3)cc2)n1C (stereo not given) | 20.8% (inactive)
CN1c2ccc(Br)cc2[C@H]2[C@H](CCN2S(=O)(=O)c2ccccc2)[C@@H]1CO | 0.611% (inactive)
O=C(C[C@@H]1CC[C@@H]2[C@H](COC[C@@H](O)CN2Cc2ccc(F)cc2)O1)NCc1ccncn1 | -11.3% (inactive)
C[C@@H]1CN([C@@H](C)CO)S(=O)(=O)c2ccc(C3=CCCCC3)cc2O[C@@H]1CN(C)Cc1cccc(C(=O)O)c1 | -22.5% (inactive)
S=c1[nH]nc(-c2cccnc2)n1/N=C/C(Cl)=C\c1ccccc1 | 72.4% (active)
C[C@@H]1CN([C@H](C)CO)C(=O)c2cccc(NS(=O)(=O)c3ccccc3)c2O[C@@H]1CN(C)Cc1ccc(C(=O)O)cc1 | 14.1% (inactive)
Cc1cccc(N(Cc2ccccc2)C(=O)c2ccccc2F)c1 | 3.65% (inactive)
CCNC(=O)[C@H]1[C@H](CO)[C@H]2Cn3c(ccc(-c4ccc(OC)cc4)c3=O)[C@H]2N1Cc1ccccc1 | 21.7% (inactive)
